The values below come from PubChem BioAssay (NCI).

Holding throughout (assay): NCI-60 one-dose screen, 48 h (100 = growth as untreated, 0 = no growth, -100 = all killed)
Test [1] has as its system HCT-15 colon. To be noted: 10 µM unless noted.
The subject of test [2] is HT29 colon. To be noted: 10 µM unless noted.
For test [3], the system named is SNB-75 CNS. To be noted: 10 µM unless noted.
Test [4] concerns SNB-19 CNS. To be noted: 10 µM unless noted.
For test [5], the system named is U251 CNS. To be noted: 10 µM unless noted.
For test [6], the system named is PC-3 prostate. To be noted: 10 µM unless noted.
In test [7] the test system is SK-MEL-5 melanoma. To be noted: 10 µM unless noted.
The test system of test [8] is UACC-62 melanoma. To be noted: 10 µM unless noted.
Test [9] has as its system LOX IMVI melanoma. To be noted: 10 µM unless noted.
Test [10] deals with SK-MEL-28 melanoma. To be noted: 10 µM unless noted.
Test [11] has as its system SK-MEL-2 melanoma. To be noted: 10 µM unless noted.
The subject of test [12] is EKVX NSCLC. To be noted: 10 µM.
Test [13] relates to SN12C renal. To be noted: 10 µM unless noted.
Test [14] concerns UO-31 renal. To be noted: 10 µM unless noted.
The test system of test [15] is TK-10 renal. To be noted: 10 µM unless noted.
For test [16], the system named is ACHN renal. To be noted: 10 µM unless noted.
Test [17] deals with CAKI-1 renal. To be noted: 10 µM unless noted.
Test [18] relates to A498 renal. To be noted: 10 µM unless noted.
The subject of test [19] is CCRF-CEM leukemia. To be noted: 10 µM.
In test [20] the test system is MOLT-4 leukemia. To be noted: 10 µM unless noted.

This is part of a sample that, as a whole, favours compounds with a hit. Of some 83,000 tested, about 20% had one in any assay.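 Testing used 96-well plates and a 48-hour single-concentration exposure. Example: -40 means 40% of the starting cells died.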 Values without a mark were called inactive. Activity calls are given as the source filed them. The calls were made as follows: active = growth percent below 10; inactive = the rest.

For `c1ccc(C(=NNc2nc3ccccc3o2)c2ccccn2)nc1`, the growth is 16.8% in [1]; 23% in test [2]; 31.7% in [3]; 24.5% in [4]; 10.6% in test [5]; 29.2% in test [6]. The growth in test [7] was -58% (active); in test [8], -8.29% (active); in test [9], 0.582% (active); in [10], 25.2%; in test [11], 37.7%; in [12] it was 8% (active). Further, the growth in test [13] is 16.1%; in test [14] it was 2.19% (active); in test [15], 41.8%; in [16], 8.01% (active); in test [17] it was 5.09% (active); in test [18], -27% (active). In addition, the figures for the growth in [19] and in test [20] were 3.17% (active) and 12.3%, respectively.
Consider `C/C(=N\Nc1ccc(Cl)cn1)c1ccc2ccccc2n1`, for which the growth in test [1] is 13.4%; in [2] it was 16.3%; in test [3], 32.5%; in [4], 24.7%; in test [5], 6.99% (active); in test [6], 17.7%. The growth in test [7] was -45% (active); in test [8] it was -7.97% (active); in test [9], 2.73% (active); in [10], 17.5%; in test [11], 35.5%; in [12], 11.1%. The growth in test [13] is 18%; in [14], 2.27% (active); in test [15], 56.3%; in test [16], 8.37% (active); in test [17], 7.16% (active); in test [18] it was -15.7% (active). Moreover, the growth in test [19] and in test [20] was 3.63% (active) throughout.
With `Cc1ncc(C(=O)Nc2ccc(CN3CCN(C)CC3)c(C(F)(F)F)c2)cc1C#Cc1c(N)ncc2ccccc12`, the growth in test [1] is -90.8% (active); in test [2] it was -89% (active); in test [3], -90.6% (active); in [4], -100% (active); in test [5] it was -99.6% (active); in test [6], -76.7% (active). Further, the growth was -99.6% (active) in [7]; -82.3% (active) in test [8]; -89.9% (active) in test [9]; -96.5% (active) in test [10]; -76.9% (active) in [11]; -89.5% (active) in test [12]. In addition, the growth is -99.1% (active) in test [13]; -99.1% (active) in [14]; -99.4% (active) in test [15]; -100% (active) in [16]; 2.22% (active) in test [17]; -98% (active) in test [18]. For the same molecule, the growth in test [19] was -48.3% (active); in test [20], -67.6% (active).
Consider `c1ccc2[nH]c(-c3ccc(OCCCCCOc4ccc(-c5nc6ccccc6[nH]5)cc4)cc3)nc2c1`, for which the growth in [1] was 16.7%; in [2], -30.6% (active); in [3], -4.77% (active); in test [4], 46%; in [5], -2.78% (active); in test [6], -70% (active). In addition, the growth in [7] is 37.7%; in [8], 12.8%; in test [9] it was -77% (active); in test [10], -71.6% (active); in test [11] it was 64%; in test [12] it was 87%. In addition, the growth is 19.8% in test [13]; 78% in [14]; -50.9% (active) in [15]; 35.5% in test [16]; 94.1% in test [17]; 143% in test [18]. Moreover, the values for the growth in test [19] and in test [20] were -87.9% (active) and -19.1% (active), respectively.
On to `Nc1cc2c(cc1Br)[nH]c(=O)c1ccccc12`, for which the growth in test [1] is 58.3%; in [2] it was 22.4%; in [3], 94.3%; in [4] it was 58.6%; in test [5], 40.3%; in test [6], 42.9%. The growth is 0.102% (active) in test [7]; 73.4% in [8]; 25.1% in [9]; 78.4% in test [10]; 40.2% in test [11]; 49.5% in [12]. Further, the growth was 39.8% in test [13]; 48.1% in [14]; 44% in test [15]; 22.5% in [16]; 52.9% in test [17]; 56% in [18]. For the same molecule, the growth in test [19] was 47.1%; in [20], 20.9%.
Turning to `COc1ccc2c(c1)/C(=C/c1c(-c3cc(OC)c(OC)c(OC)c3)nc3sccn13)C(=O)N2`, the growth was 99.5% in [1]; 108% in test [2]; 78.3% in [3]; 97.1% in test [4]; 96.3% in [5]; 85% in [6]. The growth is 81.8% in [7]; 92.5% in [8]; 98.3% in test [9]; 98.8% in test [10]; 98.6% in test [11]; 94.3% in test [12]. The growth was 105% in test [13]; 77.8% in [14]; 102% in test [15]; 100% in test [16]; 67.3% in test [17]; 65.3% in test [18]. In addition, the growth in test [19] is -43.3% (active); in test [20], -61.2% (active).
Turning to `COC(=O)c1ccc2[nH]c(O)c(C(=Nc3ccc(N(C)C(=O)CN4CCN(C)CC4)cc3)c3ccc([N+](=O)[O-])cc3)c2c1`, the growth was 73% in test [1]; 38% in test [2]; 54.7% in test [3]; 80.1% in [4]; 42.6% in test [5]; 35.1% in test [6]. Further, the growth was 49.4% in test [7]; 52.7% in test [8]; 46.2% in [9]; 64.9% in [10]; 43.2% in test [11]; 88.1% in [12]. Besides, the growth is 27.4% in [13]; 65.6% in test [14]; 72.2% in test [15]; 54.3% in test [16]; 19% in [17]; 25.9% in test [18]. In addition, the growth in test [19] was 21.2%; in test [20] it was 8.41% (active).
